# From PubChem BioAssay
# HT1080NT lethal – kills 2HG-producing HT-1080-NT fibrosarcoma cells; HT-1080-NT fibrosarcoma viability, CellTiter-Glo ATP luminescence, 48 h; Potency, µM (series often up to 46.1 µM), inactives show at the top dose activity, negative = less viability, actives largely listed as cytotoxic; 360,000 tested, 1.6% active; AID 686970;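 further: NT is the 2HG producing partner of a matched IDH1 knockdown line; potency means the concentration at half of the fitted maximal effect; 0% = DMSO-treated cells and -100% = media-only wells without cells; nearly all actives have a fitted effect of over 55% in size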
#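 HT-1080-NT; 750 cells/well; 5% FBS RPMI; 48 h compound, 37 degrees C; CellTiter-Glo luminescence; curve fitting and curve-class assignment.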
# TDP1 cell CPT – DT40-hTDP1 cell growth loss with CPT; chicken DT40 Tdp1-/-;hTDP1 cells + 20 nM CPT, ATP luminescence, 48 h; Potency, µM (highest dose often 46.2 µM), inactives show at the highest dose activity change, negative = growth inhibition, most hits filed as inhibitors; 420,000 tested, 12% active; AID 686979; further: potency means the concentration at half of the fitted maximal effect; nearly all actives have a fitted effect of over 55% in size
#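 Chicken DT40 Tdp1-/- cells complemented with human TDP1, 400 cells/well, exposed to compounds plus 20 nM camptothecin for at least 48 h at 37 C; viability read as ATP content by CellTiter-Glo luminescence.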
# TDP1 cell noCPT – qHTS for Inhibitors of human tyrosyl-DNA phosphodiesterase 1 (TDP1): qHTS in cells in absence of CPT | 420,000 tested, 15% active | DT40 Tdp1-/- hTDP1 cells, no CPT, ATP luminescence, 48 h | Potency, µM (series often up to 46.2 µM), for inactives: at the top dose activity change, negative = growth inhibition, usual class: inhibitors; further: potency means the concentration at half of the fitted maximal effect; nearly all actives have a fitted effect of over 55% in size
#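 No-CPT arm: Tdp1-/-;hTDP1 DT40 cells (400/well) plus compounds, incubated ≥48 hr at 37 °C. Readout CellTiter-Glo luminescence.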
# IL-1B inflam inh – inflammasome signaling inhibition, IL-1 beta readout; THP-1 LPS/ATP IL-1B secretion, AlphaLISA, 16 h; hits give low values; activity change, % at 57.5 µM; 360,000 tested, 4.7% active; AID 743279; in the data active means activity change below about -50%; inconclusive means mostly about -30% to -49%
#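 THP-1 cells pretreated 1 hr with compounds (up to 57.5 uM final), then stimulated with LPS (250 ng/mL final) plus ATP (1.25 mM final); secreted IL-1B measured by AlphaLISA after 16 hr, decreased signal indicating inhibition.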
# HT1080 IDH1KD tx – kills HT-1080 cells with IDH1 knockdown. HT-1080 IDH1 knockdown viability, ATP luminescence, 48 h. Potency, µM (top dose mostly 46.1 µM), without a hit: top-dose activity, negative = toxicity, actives largely listed as cytotoxic. 360,000 tested, 2% active. AID 686971;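 further: potency means the concentration at half of the fitted maximal effect; 0% = DMSO wells and -100% = cell-free medium wells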
#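 HT-1080-IDH1KD cells (IDH1 knocked down), 750/well in RPMI with 5% FBS, treated with compound 48 h at 37 degrees C. Viability by CellTiter-Glo luminescence, normalised to DMSO and no-cell wells; concentration-response curves classed.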
# Numbers without * were called inactive; ? = inconclusive; nt = not tested or not shown; [ ] = another dose, or the depositor's remark. Sampled rows, rich in hits. Any-hit rate of the full collection: about 19%. Unless noted, the call rests on the fitted dose curve; in most records, active means well fitted curve in the direction sought with a large enough effect; inconclusive means small, poorly fitted or top-dose-only effect, or another doubt; inactive means no such curve, though single readings can be large; an effect the other way counts as inactive or inconclusive. Unless noted, on the % scale 0 is the no-effect control and ±100 the full control effect.
SMILES,HT1080NT lethal,TDP1 cell CPT,TDP1 cell noCPT,IL-1B inflam inh,HT1080 IDH1KD tx
CC(C)CNc1ncnc2c1ncn2[C@H]1CN(Cc2cccc3ccccc23)C[C@@H](CO)O1,?,18µM*,?,-16,?
COC(=O)c1ccc(C2c3c(oc4ccccc4c3=O)C(=O)N2CCCN2CCOCC2)cc1 (centres undefined),-2%,21µM*,?,-21,4%
Cc1cc(C(=O)N/N=C/c2c(C)nn(-c3ccccc3)c2C)n[nH]1,-11%,0%,-19%,-13,-3%
COc1ccc(NC(=O)C#Cc2ccccc2)cc1OC,?,6.5µM*,?,-71*,18µM*
CN(Cc1ccccc1)c1nc(-c2ccc([N+](=O)[O-])cc2)nc2ccccc12,2%,18µM*,?,-25,-3%
Nc1ccn([C@@H]2O[C@H](C(=O)N3CCSC3)[C@@H](O)[C@H]2O)c(=O)n1,?,-3%,25%,19,6%
O=C(NCC(=O)N1CCN(Cc2ccccc2)CC1)c1cc(Cl)cc([N+](=O)[O-])c1,-20%,16µM*,?,9,?
Cc1ccc(NC(=O)c2ccc(=O)n(CC(=O)Nc3cc(C)cc(C)c3)n2)cc1,nt,3%,-25%,nt,nt
CC1=N/C(=C/c2cc(Br)cc(Br)c2O)C(=O)O1,-9%,-19%,-13%,-6,-1%
CCOC(=O)c1ccccc1NC(=O)c1c(C)oc2ncnc(N3CCOCC3)c12,nt,?,21µM*,nt,nt
CCN1c2ccccc2NC2C1C(C(C)=O)C(=O)N2c1ccc(Cl)cc1 (centres undefined),?,21µM*,16µM*,31,16µM*
C(=N\Nc1nc(N2CCOCC2)nc(N2CCOCC2)n1)/c1ccncc1,0%,0%,-18%,8,-3%
CN(C)c1ccc(C2C3C(=O)NC(=O)C3ON2c2ccc(Cl)cc2)cc1 (centres undefined),5%,-26%,-13%,1,2%
CN(C)c1ccc(/C=N/NC(=O)c2ccc(-n3cnnn3)cc2)cc1,-7%,6%,-12%,-17,1%
Cc1ccc2oc(=O)c3cc(C(=O)NCCCOC(C)C)sc3c2c1,nt,10%,-24%,nt,nt
CN(C)c1cccc2c1c(NC(=O)c1ccc(F)cc1)nn2C,3%,?,?,26,5%
Cc1ccc(S(=O)(=O)N2CCN(c3nc(-c4cccs4)cc4ccccc34)CC2)cc1,13%,?,?,nt,3%
Cc1cc(C)nc(N/N=C/c2cccc([N+](=O)[O-])c2)n1,13%,-21%,-24%,7,20%
Cc1cc(-c2nc3cc(F)ccc3s2)ccc1N,-10%,-17%,-6%,-76*,-32%
NC(=O)C1CCN(C(=O)COc2ccc3ccc(=O)oc3c2)CC1,1%,-4%,-3%,5,9%
CC(=O)N1CCc2cc(S(=O)(=O)N3c4ccccc4CC3C)ccc21 (centres undefined),?,12µM*,13µM*,0,?
O=C(CSc1nc(-c2ccccc2)ns1)NCC1CCCO1 (centres undefined),-1%,-23%,-2%,9,11%
O=C(O)c1ccc(CSc2nc3ccc(NC(=O)c4ccccc4C(=O)O)cc3s2)cc1,8%,-12%,-19%,0,9%
Cc1ccc(Cn2ccc(O)c(Cc3ccccc3)c2=O)cc1,10%,-25%,-30%,5,9%
Cc1c(NS(=O)(=O)c2ccc(NC(=O)CCC(=O)O)cc2)c(=O)n(-c2ccccc2)n1C,19%,-21%,2%,-71*,13%
SMILES,HT1080NT lethal,TDP1 cell CPT,TDP1 cell noCPT,IL-1B inflam inh,HT1080 IDH1KD tx
Cc1[nH]n(-c2ccc([N+](=O)[O-])cc2)c(=O)c1C=NCCN1CCN(C(=O)C(C)C)CC1,?,12µM*,16µM*,12,?
CCCCCCCCN1[C@@H](CC(=O)OC)c2cc(F)ccc2S1(=O)=O,7%,?,13µM*,18,-3%
Cc1ccc(-c2nc3ncccc3o2)cc1NC(=O)c1sc2ccccc2c1Cl,-1%,?,-17%,-7,3%
CC(Oc1ccc(F)cc1)C(=O)Nc1cc(S(=O)(=O)N2CCOCC2)ccc1N1CCCCC1 (centres undefined),-4%,?,16µM*,-19,-15%
Cc1cccc(-c2noc(CN(C(=O)c3ccc(Br)o3)C(C)C)n2)c1,-2%,?,-9%,-5,0%
CN(C(=O)COC(=O)c1cnc(Cl)c(Cl)c1)C1CCCCC1,1%,-28%,-26%,-96*,-1%
Cc1cccc(N2CCN(C(=O)c3nn(C)c4c3CS(=O)(=O)c3ccccc3-4)CC2C)c1 (centres undefined),-5%,23µM*,18µM*,-21,-8%
CCOc1cc(NS(=O)(=O)c2ccccc2)c(OCC)cc1NC(=O)c1ccco1,2%,?,26µM*,0,-4%
CCc1c(C)sc(NC(=O)c2cc(-c3ccco3)on2)c1C#N,10%,-19%,-18%,-22,-3%
CCOc1ccc(CCNc2ncnc3onc(-c4ccc(F)cc4)c23)cc1OCC,nt,?,23µM*,nt,nt
COCC(C)NC(=O)CCS(=O)(=O)c1nc(-c2ccc(OC)cc2)cc(C(F)(F)F)n1 (centres undefined),?,4.1µM*,4.6µM*,-102*,23µM*
CCN(CC)C(=O)C(=O)N/N=C/c1ccc(F)cc1,6%,0%,1%,0,5%
O=C(NC(=O)c1ccccc1)Nc1ccc(-c2cc(C(F)(F)F)nn2-c2ccccc2)cc1,nt,-27%,-8%,nt,nt
CC(C)(C)C(=O)NC1(C(F)(F)F)NC(=O)N(Cc2ccccc2)C1=O (centres undefined),-9%,18%,2%,51,1%
COC(=O)c1sc(S(=O)(=O)N2CCN(c3ccccc3F)CC2)c(C(=O)OC)c1C,6%,15µM*,?,2,-12%
Cc1cc(I)ccc1Nc1nc(NCCN2CCOCC2)nc(N2CCOCC2)n1,nt,3.2µM*,5.6µM*,nt,nt
C=CCN(CC=C)Cc1cc(=O)oc2ccc3ccccc3c12,?,16µM*,16µM*,0,?
O=C(C1CCN(c2nnc(-n3cccc3)s2)CC1)N1CCN(Cc2ccc3c(c2)OCO3)CC1,1%,?,15µM*,2,-10%
O=C(COC(=O)c1cc[n+]([O-])cc1)Nc1ccc(Cl)cc1C(F)(F)F,1%,29%,-1%,-5,11%
COc1cc(/C=N/NC(=O)c2cccc(S(=O)(=O)N3CCCCC3)c2)cc(Br)c1O,-14%,-18%,-30%,-8,-6%
Cc1nn(C)c(N)c1C(O)(c1nccn1C)C(F)(F)F (centres undefined),19%,8%,4%,10,16%
NC(=O)c1[nH]cnc1N=NN(CCO)Cc1ccccc1,-15%,2%,-18%,32,-8%
